# Results with a measured potency or affinity are listed apart. Records with an inconclusive call do not appear. Activity calls are given as the source filed them.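 The calls were made as follows: active = signal loss from cell killing with fitted potency at or below twice the top valid dose; inconclusive = flat drop of 30 to 70%, or unreliable curve fit; inactive = opposite direction, flat within 30%, or weaker potency.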
# Test: A549 cell cytotoxicity, dose response, cytotoxicity control, cherry-picks, 26 µM top dose (AID 1053119)
# Settings: A549 viability, CellTiter-Glo ATP luminescence, 72 h; series mostly up to 26 µM
compound,measurement,value
C=C1C(=O)O[C@@H]2C[C@@H](C)[C@@H]3C=CC(=O)[C@@]3(C)[C@@H](O)[C@H]12,outcome,inactive

# Reference: PubChem BioAssay AID1053119 (Broad Institute, 2014)
